Compound activity deposited in PubChem by National Center for Advancing Translational Sciences (NCATS).
D2 ag-1: Beta-Arrestin HTS for Positive Allosteric Modulators of the Human D2 Dopamine Receptor: Agonists | D(2) dopamine receptor (Homo sapiens), P14416 | DiscoveRx PathHunter D2 beta-arrestin, luminescence, 90 min; 100% = 57 uM dopamine signal | activation, % (concentration not given with the values) | hit rate 0.084% among 360,000; in the data active = activation above about 40%
Target sequence (P14416 whole entry, looked up): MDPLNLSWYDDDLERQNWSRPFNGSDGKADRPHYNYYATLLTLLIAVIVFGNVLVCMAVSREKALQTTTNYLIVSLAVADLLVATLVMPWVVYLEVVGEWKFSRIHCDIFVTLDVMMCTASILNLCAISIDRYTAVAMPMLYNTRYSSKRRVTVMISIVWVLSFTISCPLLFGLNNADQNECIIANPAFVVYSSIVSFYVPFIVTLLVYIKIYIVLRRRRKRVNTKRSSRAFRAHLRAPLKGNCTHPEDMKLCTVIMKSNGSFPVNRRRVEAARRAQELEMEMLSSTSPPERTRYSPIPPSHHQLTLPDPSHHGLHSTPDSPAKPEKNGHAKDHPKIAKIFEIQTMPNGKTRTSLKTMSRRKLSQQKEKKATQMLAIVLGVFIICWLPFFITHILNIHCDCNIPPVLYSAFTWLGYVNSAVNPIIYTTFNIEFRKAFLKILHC
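DiscoveRx PathHunter D2 beta-arrestin cells (2,100/well) attached overnight, then compound-stimulated 90 min at 37 C in HBSS/10 mM HEPES/0.1% Tween-20 buffer; beta-galactosidase complementation read by luminescence after 1 h at ambient temperature. Dopamine 57 uM final (EC100) as control.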
D2 PAM-1: Beta-Arrestin HTS for Positive Allosteric Modulators of the Human D2 Dopamine Receptor: Potentiators; D(2) dopamine receptor (Homo sapiens), P14416; DiscoveRx D2 beta-arrestin cells, luminescence, 90 min; 100% = 57 uM dopamine signal; potentiation, % (no concentration beside the values); hit rate 0.23% among 360,000; AID 624464, 2012; in the data active = potentiation above about 50%
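D2 cells co-treated with compound plus 50 nM dopamine (EC20) for 90 min at 37 deg C to detect potentiation. Beta-arrestin recruitment was read as enzyme-fragment luminescence after 1 h at ambient temperature. Full response was set by 57 uM dopamine.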
D2 ag-2: HTS Assay for Allosteric Agonists of the Human D2 Dopamine Receptor: Primary Screen for Agonists | AID 485358, 2010 | D(2) dopamine receptor (Homo sapiens), P14416 | HEK293 T-REx D2 cells, calcium flux agonist mode | hit rate 0.53% among 340,000 | activation, % at 2 µM;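 active = activation over 3 SD above normal in the single-dose calcium agonist read, cut at about 30% in these data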; also: 0% is about no effect
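Calcium-flux readout, 1 cycle/sec over 180 s following compound pin transfer, in inducible HEK293 Trex D2 cells (force-coupled); dopamine controls included. Positive calcium responses during this window marked compounds as potential agonists.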
D2 antagonist: HTS Assay for Allosteric Antagonists of the Human D2 Dopamine Receptor: Primary Screen for Antagonists; D(2) dopamine receptor (Homo sapiens), P14416; HEK293 TREx D2 cells, calcium flux, dopamine EC80; inhibition, % at 10 µM; hit rate 2% among 340,000; in the data active = inhibition above about 30%; inactive = below that, where a call was filed; also: 0% is about no effect
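Overnight-induced (tetracycline, 30 C) HEK293 T-REx cells carrying force-coupled D2 receive a no-wash calcium dye, then compound, then EC80 dopamine at 180 s; signals are read kinetically throughout.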
D2 PAM-2: HTS Assay for Positive Allosteric Modulators of the Human D2 Dopamine Receptor: Primary Screen for Potentiators | HEK293 T-REx D2, calcium flux, EC20 dopamine potentiation | potentiation, % at 10 µM | hit rate 0.34% among 340,000;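 active = potentiation over 3 SD above the plate norm, cut at about 30% in these data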; also: 0% is about no effect
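Potentiation of an EC20 dopamine calcium response is measured in a force-coupled, tetracycline-inducible Hek293 Trex D2 line. Compound-only kinetic reads over 180 s flag agonists before dopamine addition.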
Numbers without * were called inactive; / = not tested or not shown. A selection: hits, their analogues and other compounds. The true share with any hit is near 2.4%.

SMILES	D2 ag-1	D2 PAM-1	D2 ag-2	D2 antagonist	D2 PAM-2
CCOC(=O)N1CCN(C(=O)C2CCN(S(=O)(=O)c3c(C)cc(C)cc3C)CC2)CC1	0.6	1.3	/	/	/
CC(=O)c1c(-c2ccc(Cl)cc2Cl)noc1C	-19.2	-7.8	0.2	30.2*	-11.3
Cc1ccnn1CC(=O)N/N=C/c1c[nH]c2ccccc12	-2.1	-2.2	-0.2	-17.7	-0.8
Cc1cc(C)c(C#N)c(SCS(=O)Cc2ccc(Cl)cc2)n1 (centres undefined)	-0.2	-16.3	0.0	36.7*	-7.5
COc1ccc(/C=C/C(=O)Nc2ccccc2C(F)(F)F)cc1	-0.5	-10.3	-1.3	4.8	4.4
CC(C)N(C(=O)CSc1n[nH]c(=O)n1CCc1ccccc1)C(C)C	-3.1	-5.5	1.3	-13.3	1.5
CCOC(=O)c1[nH]c(C)c(C(=O)N(CC)CC)c1C	-1.5	0.0	-1.2	-1.9	-7.3
O=C(N/N=C/c1cc2c(cc1Br)OCO2)c1ccccn1	-1.7	0.9	-1.3	15.1	1.3
COc1ccc(/C=C/C(=O)Nc2ccccc2C(=O)NCC(c2ccc(OC)cc2)N(C)C)cc1 (centres undefined)	0.4	-33.1	-2.5	60.2*	/
COc1ccc2ccccc2c1/C=N/NC(=O)c1ccccc1F	-6.9	-12.9	2.6	-3.1	2.8
CCc1cc(=O)n2[nH]c(C)c(-c3ccc(OC)cc3)c2n1	-4.1	-44.5	-0.2	33.7*	-16.6
COc1cccc(C(=O)NCCNC(=O)c2ccco2)c1	-3.3	-0.5	-0.4	-0.6	3.9
Cc1ccc(SCCC(=O)NC(C)(C)C)cc1	-2.2	-7.1	0.2	-0.8	12.1
O=C(O)CCCC(=O)Nc1nc2n(n1)C(c1ccc(F)cc1)CC(c1ccc(Cl)cc1)N2 (centres undefined)	-2.5	-9.1	-0.8	32.3*	-8.1
C=CCC1=C/C(=C\c2c(N)n3nc(CC(=O)N4CCCC4)sc3nc2=O)C=C(OC)C1=O	-5.3	-1.6	40.0*	2.4	-5.3
CN(Cc1c(C(=O)N/N=C/c2ccc(F)cc2)nnn1-c1nonc1N)C1CCCCC1	-2.7	-1.4	-0.9	9.9	-8.0
O=C(O)c1ccc(-c2ccc(/C=N/Nc3ccc([N+](=O)[O-])cc3)o2)cc1	-5.5	-4.7	53.8*	8.0	-3.7
COc1ccc(Cc2c(-c3cccc(Br)c3)nc3c(C)cc(Br)cn23)c(C)c1	-4.2	-0.5	/	/	/
O=C1c2cccc3c(N4CCCCC4)ccc(c23)C(=O)N1c1ccccn1	-2.6	-4.4	37.3*	-4.6	-0.3
COC(CNC(=O)c1ccc(N2CCCC2=O)cc1)OC	-2.4	-4.8	0.4	6.5	-5.0
c1ccc(COc2ccc(OCCCCN3CCCCC3)cc2)cc1	4.0	-43.6	0.3	-14.8	-11.4
O=C1NC(c2ccc3c(c2)OCO3)Oc2ccccc21 (centres undefined)	-3.1	-10.6	0.9	2.3	0.1
CC(=O)NC(CC(=O)OCc1ccc([N+](=O)[O-])cc1)c1ccccc1 (centres undefined)	-2.7	-6.6	-1.3	-3.8	36.7*
CN1CCN(C(c2ccc(F)cc2)c2nnnn2Cc2cccs2)CC1 (centres undefined)	-5.3	-17.7	/	/	/
COC(=O)c1ccc(OCC(O)CN2C(=O)c3ccccc3C2=O)cc1 (centres undefined)	0.8	-1.8	37.8*	-3.9	-17.4
SMILES	D2 ag-1	D2 PAM-1	D2 ag-2	D2 antagonist	D2 PAM-2
CC1(OC(=O)C2CCCC2)C(=O)C=C2C=C(c3ccsc3)N(c3ccccc3)C=C2C1=O (centres undefined)	14.9	-1.5	0.3	36.0*	9.0
O=S(=O)(CCc1nc2ccccc2s1)c1ccc(Cl)cc1	2.5	7.0	0.1	-7.9	0.1
COc1ccccc1N1CCN(CCCCN2C(=O)C3CCCCN3C2=O)CC1 (centres undefined)	1.4	-28.1	0.3	94.3*	-18.2
Cc1csc(NC(=O)C2CC(=O)N(c3ccc(C)c(C)c3)C2)n1 (centres undefined)	-4.8	4.9	0.6	50.8*	-8.8
COCCNC(=O)CN(c1cc(Cl)ccc1OC)S(=O)(=O)c1ccc(C)c([N+](=O)[O-])c1	-3.6	-6.2	0.2	58.8*	-3.7
CC1CCN(Cc2c(C#N)c3ccccc3n2C)CC1	-3.6	-49.5	1.7	74.4*	-24.4
O=C(/C=C/Nc1ccc(F)cc1)c1cccs1	-5.0	-9.6	/	/	/
O=S(=O)(CC(O)(c1ccccc1)c1ccccc1)CC(O)(c1ccccc1)c1ccccc1	-0.7	-1.2	/	/	/
COc1ccc(/C=C/C(=O)Nc2ccccc2C(=O)O)cc1	1.4	8.7	4.4	33.7*	-0.9
O=C(COC(=O)c1cc[n+]([O-])cc1)NCCc1ccc(Cl)cc1Cl	-14.5	0.4	1.1	33.7*	-1.3
Cc1ccc(SCC(=O)OCC(=O)NCc2cccs2)cc1C	-6.3	-3.9	0.2	-3.2	6.6
COc1cc(CC(=O)NCc2ccco2)cc(OC)c1OC	-4.4	1.5	-0.3	-15.9	-2.6
CCOC(=O)c1nnn(-c2nonc2N)c1CN(C)C1CCCCC1	2.4	-1.9	0.0	-15.4	-2.0
COc1ccc2ccccc2c1/C=N/NC(=O)c1cccc(Br)c1	-4.3	-41.9	-0.4	10.3	-14.0
CCOC(=O)c1c(NC(=O)COC(=O)c2ccc(O)cc2)sc(C(=O)N(C)C)c1C	-0.4	-4.7	0.3	-8.5	36.4*
CC(C)CC(=O)Nc1ccccc1N1CCN(C(=O)c2ccccc2)CC1	3.5	62.3*	-0.2	22.8	19.8
COc1ccc(S(=O)(=O)NCc2cccnc2)cc1Br	11.2	59.9*	0.9	-5.2	4.2
Cc1ccc(C(C)C)c(OCCNCc2ccccc2)c1	10.8	-5.4	-2.4	67.2*	-18.9
Cn1ccnc1C(=O)c1ccc(Cl)c(S(=O)(=O)N2CCOCC2)c1	-2.1	-1.0	0.8	-3.9	4.7
CCOC(=O)Cc1csc(NC(=O)c2cnc3sc(C)cn3c2=O)n1	-2.0	-4.8	0.8	1.2	1.0
C/C=C(/C)C(=O)Nc1cccc(C2=NOC3(C2)C[C@@H](C(N)=O)N(C(=O)CC(c2ccccc2)c2ccccc2)C3)c1 (some centres undefined)	-1.7	-3.8	0.5	32.0*	37.0*
COc1ccc(OC)c(NC(=O)c2ccc(OCC(=O)N3CCOCC3)c(OC)c2)c1	1.2	-4.2	10.0	-13.7	-8.8
COCCNCCCCOc1ccccc1-c1ccccc1	-5.4	-35.7	0.6	92.0*	-33.6
COc1ccc(C2=NOC3(CC(=O)N(c4ccc(F)cc4)C3=O)C2)c(OC)c1 (centres undefined)	0.1	0.1	-0.7	5.2	-12.7
